These results are taken from PubChem BioAssay (EPA / NIEHS).

Activity calls are given as the source filed them. Rule for the calls: active = hit-call score of the fitted dose curve at least 0.9, where 1 is the maximum; inactive = score below 0.9.

Test [1] addresses Transcription factor E2F1 (Homo sapiens) (UniProt Q01094). The experiment in a line: ATG_E2F_CIS: Attagene CIS-FACTORIAL HepG2 Assay for human E2F Transcription Factor 1 (AID 2282935). The following applies: HepG2 Attagene cis-reporter, E2F reporter RNA transcripts; actives raise or lower the signal. The essentials:
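In this cis-factorial format, endogenous factor activity drives transfected reporters in HepG2; transcripts collected at 24 h are quantified by fluorescence after RT-PCR and capillary separation.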

A short description of test [2]: ATG_E_Box_CIS: Attagene CIS-FACTORIAL HepG2 Assay for human Enhancer Box (E-box) (AID 2282936). As to conditions: HepG2 E-box cis-reporter transcription, actives raise or lower the signal. The essentials:
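Measured 24 h post-dosing in HepG2 cells transfected with multiple cis-regulated reporter units, signal being reporter mRNA induction detected by fluorescent RT-PCR with capillary electrophoresis; gain or loss fitted against DMSO.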

Test [3] is described as follows: ATG_M_61_CIS: Attagene CIS-FACTORIAL HepG2 Assay for M61 Transcription Factor (Internal Marker) (AID 2282937). As to conditions: HepG2 Attagene CIS-FACTORIAL M61 internal marker reporter; actives raise or lower the signal. The method, boiled down:
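Using transiently transfected HepG2 liver cells, reporter transcript levels were assessed 24 h post-dosing by RT-PCR and capillary electrophoresis. Changes in either direction were fitted relative to DMSO controls.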

Test [4] in a line: ATG_EGR_CIS: Attagene CIS-FACTORIAL HepG2 Assay for human Early Growth Response 1 (EGR1) (AID 2282938). The following applies: HepG2 Attagene CIS-FACTORIAL EGR reporter mRNA; actives raise or lower the signal. The essentials:
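Fluorescent capillary-electrophoresis signal of reporter cDNA fragments serves as read-out. HepG2 cells bear transiently transfected cis-promoter reporter units and are exposed 24 h; gain- or loss-of-signal is fitted against DMSO.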

A short description of test [5]: ATG_M_19_CIS: Attagene CIS-FACTORIAL HepG2 Assay for M19 Transcription Factor (Internal Marker) (AID 2282939). As to conditions: HepG2 Attagene CIS-FACTORIAL M19 internal marker reporter; actives raise or lower the signal. The method, boiled down:
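HepG2 cells transiently transfected with cis-regulated multiplexed reporter units, dosed 24 h. Reporter mRNA quantified by RT-PCR and capillary electrophoresis; internal background marker fitted bidirectionally versus DMSO.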

Test [6] can be described thus: ATG_ERE_CIS: Attagene CIS-FACTORIAL HepG2 Assay for Estrogen Response Element (ERE) (AID 2282940). The following applies: HepG2 ERE cis-reporter, Attagene RNA transcript; actives raise or lower the signal. The essentials:
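HepG2 cells transiently transfected with multiplexed cis-element reporter units, measuring endogenous transcription factor activity; ERE reporter mRNA quantified after 24 h exposure by RT-PCR, fluorescent labelling, HpaI digestion and capillary electrophoresis. Bidirectional change versus DMSO.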

Test [7] in a line: ATG_Ets_CIS: Attagene CIS-FACTORIAL HepG2 Assay for human Erythroblast Transformation Specific (ETS) (AID 2282941). The following applies: HepG2 ETS cis-reporter transcription, actives raise or lower the signal. The essentials:
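Endogenous transcription factor activity read as reporter mRNA via RT-PCR and capillary electrophoresis, with gain or loss fitted bidirectionally against DMSO. Human HepG2 liver cells, transiently transfected CIS reporter constructs, 24 h exposure.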

The target of test [8] is Hepatocyte nuclear factor 3-beta (Homo sapiens) (UniProt Q9Y261). Kind of test: ATG_FoxA2_CIS: Attagene CIS-FACTORIAL HepG2 Assay for human Forkhead box A2 (FOXA2) (AID 2282942). The following applies: HepG2 cis-reporter transcription factor activity, 24 h; actives raise or lower the signal. The essentials: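 Fluorescence signal of reporter cDNA fragments, separated by capillary electrophoresis, reflects endogenous transcription factor activity in transfected HepG2 after 24 h. Both increases and decreases fitted against DMSO.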
Hepatocyte nuclear factor 3-beta (Homo sapiens), sequence (Q9Y261 whole entry, looked up, the tested form may be a part): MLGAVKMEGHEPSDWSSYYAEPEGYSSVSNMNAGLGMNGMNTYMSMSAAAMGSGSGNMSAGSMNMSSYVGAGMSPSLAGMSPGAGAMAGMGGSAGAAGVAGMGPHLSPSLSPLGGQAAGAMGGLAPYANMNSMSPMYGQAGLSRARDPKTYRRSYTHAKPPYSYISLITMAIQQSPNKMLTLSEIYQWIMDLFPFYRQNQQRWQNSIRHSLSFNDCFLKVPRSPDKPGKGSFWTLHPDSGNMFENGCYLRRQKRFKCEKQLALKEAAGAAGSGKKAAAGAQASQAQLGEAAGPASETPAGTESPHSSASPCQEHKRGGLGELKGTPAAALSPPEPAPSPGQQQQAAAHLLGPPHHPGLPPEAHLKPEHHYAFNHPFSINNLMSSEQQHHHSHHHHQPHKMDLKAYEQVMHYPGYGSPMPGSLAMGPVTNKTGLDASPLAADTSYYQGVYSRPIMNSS

Test [9] can be described thus: ATG_FoxO_CIS: Attagene CIS-FACTORIAL HepG2 Assay for human Forkhead box O (FoxO) (AID 2282943). The following applies: HepG2 Attagene cis-reporter, FoxO element, mRNA; actives raise or lower the signal. The essentials:
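Values reflect reporter mRNA induction or loss in HepG2 cells 24 h post-dosing, fitted bidirectionally with DMSO as negative control and baseline. Detection used RT-PCR and fluorescence capillary electrophoresis.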

A short description of test [10]: ATG_GATA_CIS: Attagene CIS-FACTORIAL HepG2 Assay for human GATA Binding Protein (AID 2282944). The following applies: HepG2 GATA cis-element reporter, Attagene multiplex mRNA; actives raise or lower the signal. The method, boiled down:
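HepG2 cells transiently transfected with multiplexed cis-element reporter units measure endogenous GATA activity; after 24 h compound exposure, reporter mRNA quantified by RT-PCR and capillary electrophoresis. Changes fitted in both directions vs DMSO.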

Transcription factor E2F1 (Homo sapiens), sequence (Q01094 whole entry, looked up): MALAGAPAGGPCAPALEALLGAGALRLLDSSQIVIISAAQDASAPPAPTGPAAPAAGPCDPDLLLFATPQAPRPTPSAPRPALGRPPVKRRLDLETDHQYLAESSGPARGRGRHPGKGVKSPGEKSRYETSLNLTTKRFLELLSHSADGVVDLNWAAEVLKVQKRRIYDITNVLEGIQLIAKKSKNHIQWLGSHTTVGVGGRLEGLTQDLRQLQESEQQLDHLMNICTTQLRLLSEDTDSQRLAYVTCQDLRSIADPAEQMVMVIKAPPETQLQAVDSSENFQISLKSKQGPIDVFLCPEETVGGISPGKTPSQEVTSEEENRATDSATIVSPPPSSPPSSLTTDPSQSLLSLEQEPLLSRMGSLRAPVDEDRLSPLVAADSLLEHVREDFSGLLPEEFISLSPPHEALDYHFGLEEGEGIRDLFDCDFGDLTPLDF

Consider `O=S(=O)(OCCOC(F)(F)F)C(F)(F)F`, for which the call in test [1], in test [2], in test [3], in [4], in [5] and in test [6] was inactive. In addition, the result in test [7], in test [8], in test [9] and in test [10] was inactive.
The AC50 is the concentration at which the activity in the assay is half-maximal. For the compound `C=C(C)C(=O)OCCC(F)(F)C(F)(F)C(F)(F)C(F)(F)C(F)(C(F)(F)F)C(F)(F)F`, the compound was called inactive in test [1], in test [2], in test [3], in [4], in test [5] and in test [7]. Besides, the compound was classed as inactive in [8], in test [9] and in test [10]. The half-maximal activity concentration (AC50) in [6] was 13.8 µM (active).
For `O=C(O)C(F)(F)C(F)(F)F`, the compound was called inactive in [1], in test [2], in test [3], in test [4], in test [5] and in test [6]. The call in test [7], in [8], in test [9] and in test [10] was inactive.
For `CC(C)(C)c1ccc(OC2CCCCC2O)cc1` (stereo not given), the compound was called inactive in test [1], in test [2], in test [3], in test [4], in test [5] and in test [6]. Moreover, the outcome in test [7], in test [8], in test [9] and in test [10] was inactive.
Regarding `FC(F)(F)C(F)(F)C(F)(F)C(F)(F)C(F)(F)C(F)(F)C(F)(F)Br`, the compound was called inactive in test [1], in test [2], in test [3], in [4], in test [5] and in test [6]. The outcome in test [7], in test [8], in [9] and in test [10] was inactive.
Consider `CCCCCC=O`, for which the outcome in [1], in [2], in test [3], in test [4], in test [5] and in [6] was inactive. Further, the outcome in test [7], in test [8], in test [9] and in [10] was inactive.
With `c1ccc(-c2ccccc2-c2ccccc2)cc1`, the call in test [1], in test [2], in test [3], in test [4], in [5] and in test [7] was inactive. The outcome in test [8], in test [9] and in test [10] was inactive. Also, the AC50 in test [6] is 3.47 µM (active).
With `NC(=O)C(F)(F)C(F)(F)C(F)(F)C(F)(F)F`, the call in [1], in test [2], in test [3], in test [4], in test [5] and in [6] was inactive. Moreover, the result in test [7], in test [8], in test [9] and in test [10] was inactive.
Take `O=C(O)C(F)(F)C(F)(F)C(F)(F)C(F)(F)C(F)(F)C(F)(F)C(F)(F)C(F)(F)C(F)(F)C(F)(F)C(F)(F)C(F)(F)C(F)(F)F`: the call in test [1], in test [2], in [3], in [4], in test [5] and in test [6] was inactive. Also, the outcome in test [7], in [8], in [9] and in [10] was inactive.
For `FC(F)(F)C(F)(F)CNCC(F)(F)C(F)(F)F`, the compound was called inactive in test [1], in test [2], in test [3], in [4], in test [5] and in test [6]. Further, the outcome in test [7], in test [8], in [9] and in test [10] was inactive.
Regarding `CC(CCl)OP(=O)(OC(C)CCl)OC(C)CCl` (stereo not given), the call in [1], in test [2], in test [3], in test [4], in [5] and in [6] was inactive. The outcome in [7], in [8], in test [9] and in [10] was inactive.
As to `Nc1ccc([N+](=O)[O-])cc1O`, the result in test [1], in test [2], in test [3], in test [4], in test [5] and in test [6] was inactive. In addition, the outcome in test [7], in test [8], in [9] and in test [10] was inactive.
For `CCCCCCC(C)OC(=O)CCCCC(=O)OC(C)CCCCCC` (stereo not given), the outcome in [1], in test [2], in [3], in [4], in test [5] and in test [6] was inactive. For the same compound, the compound was classed as inactive in test [7], in test [8], in [9] and in test [10].
With `CC/C=C\CCOC(=O)c1ccccc1`, the outcome in [1], in [2], in test [3], in test [4], in [5] and in [6] was inactive. The outcome in [7], in test [8], in test [9] and in [10] was inactive.
`OCC(F)(F)C(F)(F)C(F)(F)F`: the outcome in test [1], in test [2], in [3], in test [4], in test [5] and in test [6] was inactive. Also, the compound was classed as inactive in test [7], in test [8], in test [9] and in test [10].
Turning to `CCCCCCOC(=O)c1ccccc1O`, the compound was classed as inactive in test [1], in [2], in [3], in test [4], in test [5] and in [7]. Also, the result in test [8], in test [9] and in test [10] was inactive. In addition, the AC50 in [6] is 31.4 µM (active).
Consider `c1ccc(B(c2ccccc2)c2ccccc2)cc1`, for which the compound was classed as inactive in [1], in test [3], in [4], in test [5], in test [7] and in [8]. Besides, the compound was classed as inactive in [9] and in [10]. Besides, the AC50 in [2] is 160 µM (active); in test [6] it was 9.96 µM (active).
Consider `CCc1ccc(C(c2ccc(CC)cc2)C(Cl)Cl)cc1`, for which the outcome in [1], in test [2], in [3], in [4], in test [5] and in test [7] was inactive. In addition, the compound was called inactive in [8], in test [9] and in test [10]. The AC50 in [6] was 40.1 µM (active).
With `O=C(O)C(F)(F)C(F)(F)C(F)(F)C(F)(F)C(F)(F)C(F)(F)C(F)(F)C(F)(F)C(F)(F)C(F)(F)C(F)(F)C(F)(F)F`, the compound was called inactive in test [1], in [2], in [3], in [4], in [5] and in [6]. Also, the call in [7], in test [8], in test [9] and in [10] was inactive.
Turning to `O=C(O)C=C(C(F)(F)F)C(F)(F)F`, the outcome in test [1], in test [2], in test [3], in [4], in test [5] and in [6] was inactive. Besides, the result in test [7], in [8], in [9] and in [10] was inactive.
`N=C(N)C(F)(F)C(F)(F)C(F)(F)C(F)(F)C(F)(F)C(F)(F)C(F)(F)F`: the AC50 in test [1] was 199 µM (active); in test [2], 68.5 µM (active); in test [6], 38.6 µM (active); in test [10] it was 243 µM (active). For the same compound, the compound was classed as inactive in test [3], in test [4], in test [5], in [7], in [8] and in test [9].
As to `FC(F)(F)C(F)(F)C(F)(F)C(F)(F)C(F)(F)C(F)(F)CC1CO1` (stereo not given), the compound was called inactive in [1], in test [2], in test [3], in test [4], in test [5] and in test [6]. Also, the compound was classed as inactive in test [7], in test [8], in [9] and in [10].
On to `CCc1c(Br)c(Br)c(Br)c(Br)c1Br`, for which the compound was classed as inactive in [1], in test [2], in test [3], in [4], in [5] and in test [6]. Besides, the compound was classed as inactive in [7], in test [8], in test [9] and in test [10].
